Measured values published in PubChem BioAssay AID1159580 (chemical genetic matrix, 2015).
Among all 5,500 compounds or so, about 2,000 (36%) were called active. Inconclusive results (about 18%) are left out. Cut-off read from the data, not from the text of the source: active = normalized growth mostly below about 0.91 (no sharp cut-off); inconclusive = no clear call, values can overlap the other calls; inactive = mostly above about 0.92. Some of the results follow.

Assay: chemical genetic growth profiling, strain panel (AID 1159580);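 note: tested at 20 µM; growth read once vehicle control cultures reached saturation at 30 °C; 1 = growth at the plate median or of vehicle wells; lower values mean less growth of the strain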
Settings: growth OD

Measured: normalized growth

Cc1cccc(C)c1NC(=O)C1CCCCN1C (configuration not stated)
inactive: S. cerevisiae deletion strains, locus YJR075W, strain HOC1, active compounds read low 1 | S. cerevisiae deletion strains, locus YKL009W, strain mrt4, active compounds read low 1.04 | S. cerevisiae deletion strains, locus YKL068W, active compounds read low 0.999 | S. cerevisiae deletion strains, locus YKL085W, strain MDH1 (second series), active compounds read low 1 | S. cerevisiae deletion strains, locus YKL085W, strain MDH1, active compounds read low 1 | S. cerevisiae deletion strains, locus YKL160W, strain elf1, active compounds read low 0.994 | S. cerevisiae deletion strains, locus YKL190W, strain CNB1, active compounds read low 0.982 | S. cerevisiae deletion strains, locus YKR001C, strain vps1, active compounds read low 1.01 | S. cerevisiae deletion strains, locus YKR026C, strain gcn3, active compounds read low 0.979 | S. cerevisiae deletion strains, locus YKR091W, strain srl3, active compounds read low 0.994 | S. cerevisiae deletion strains, locus YLL001W, strain dnm1, active compounds read low 0.99 | S. cerevisiae deletion strains, locus YLL026W, active compounds read low 0.991 | S. cerevisiae deletion strains, locus YLL041C, strain sdh2, active compounds read low 1 | S. cerevisiae deletion strains, locus YLR027C, strain aat2, active compounds read low 0.992 | S. cerevisiae deletion strains, locus YLR039C, strain RIC1, active compounds read low 1.01 | S. cerevisiae deletion strains, locus YLR058C, strain SHM2, active compounds read low 1 | S. cerevisiae deletion strains, locus YLR102C, strain apc9, active compounds read low 1.02 | S. cerevisiae deletion strains, locus YLR113W, strain HOG1, active compounds read low 1.01 | S. cerevisiae deletion strains, locus YLR221C, strain rsa3, active compounds read low 0.996 | S. cerevisiae deletion strains, locus YLR258W, strain gsy2, active compounds read low 0.991 | S. cerevisiae deletion strains, locus YLR262C, strain YPT6 (second series), active compounds read low 0.986 | S. cerevisiae deletion strains, locus YLR262C, strain YPT6, active compounds read low 0.996 | S. cerevisiae deletion strains, locus YLR268W, strain sec22, active compounds read low 1.02 | S. cerevisiae deletion strains, locus YLR320W, strain mms22, active compounds read low 0.976 | S. cerevisiae deletion strains, locus YLR330W, strain CHS5, active compounds read low 1.01 | S. cerevisiae deletion strains, locus YLR342W, strain FKS1 (second series), active compounds read low 1.03 | S. cerevisiae deletion strains, locus YLR342W, strain FKS1, active compounds read low 0.992 | S. cerevisiae deletion strains, locus YLR357W, strain rsc2, active compounds read low 0.972 | S. cerevisiae deletion strains, locus YLR370C, strain arc18, active compounds read low 0.978 | S. cerevisiae deletion strains, locus YLR371W, strain rom2, active compounds read low 1.02 | S. cerevisiae deletion strains, locus YLR384C, strain iki3, active compounds read low 0.985 | S. cerevisiae deletion strains, locus YLR418C, strain cdc73, active compounds read low 1.03 | S. cerevisiae deletion strains, locus YML016C, strain PPZ1, active compounds read low 1 | S. cerevisiae deletion strains, locus YML032C, strain rad52, active compounds read low 0.998 | S. cerevisiae deletion strains, locus YML120C, strain ndi1, active compounds read low 0.987 | S. cerevisiae deletion strains, locus YML124C, strain tub3, active compounds read low 1.02 | S. cerevisiae deletion strains, locus YMR058W, strain fet3, active compounds read low 0.988 | S. cerevisiae deletion strains, locus YMR078C, strain ctf18, active compounds read low 1.01 | S. cerevisiae deletion strains, locus YMR125W, strain sto1, active compounds read low 0.98 | S. cerevisiae deletion strains, locus YMR129W, active compounds read low 0.995 | S. cerevisiae deletion strains, locus YMR205C, strain PFK2, active compounds read low 0.976 | S. cerevisiae deletion strains, locus YMR223W, strain ubp8, active compounds read low 0.998 | S. cerevisiae deletion strains, locus YMR231W, strain pep5, active compounds read low 0.985 | S. cerevisiae deletion strains, locus YMR263W, strain SAP30, active compounds read low 0.997 | S. cerevisiae deletion strains, locus YMR307W, strain GAS1, active compounds read low 0.985 | S. cerevisiae deletion strains, locus YNL067W, strain RPL9B, active compounds read low 0.996 | S. cerevisiae deletion strains, locus YNL071W, strain lat1, active compounds read low 0.989 | S. cerevisiae deletion strains, locus YNL128W, strain TEP1, active compounds read low 1.01 | S. cerevisiae deletion strains, locus YNL153C, strain GIM3, active compounds read low 1.01 | S. cerevisiae deletion strains, locus YNL183C, strain NPR1, active compounds read low 0.963 | S. cerevisiae deletion strains, locus YNL209W, strain ssb2, active compounds read low 0.987 | S. cerevisiae deletion strains, locus YNL233W, strain BNI4, active compounds read low 1.01 | S. cerevisiae deletion strains, locus YNL248C, strain rpa49, active compounds read low 0.976 | S. cerevisiae deletion strains, locus YNL250W, strain rad50, active compounds read low 0.999 | S. cerevisiae deletion strains, locus YNL271C, strain bni1, active compounds read low 1.01 | S. cerevisiae deletion strains, locus YNL298W, strain CLA4, active compounds read low 1.01 | S. cerevisiae deletion strains, locus YNL307C, strain MCK1, active compounds read low 1.02 | S. cerevisiae deletion strains, locus YNL322C, strain KRE1 (second series), active compounds read low 0.966 | S. cerevisiae deletion strains, locus YNL322C, strain KRE1, active compounds read low 1.01 | S. cerevisiae deletion strains, locus YNR049C, strain mso1, active compounds read low 0.99 | S. cerevisiae deletion strains, locus YNR052C, strain pop2, active compounds read low 1 | S. cerevisiae deletion strains, locus YOL006C, strain TOP1, active compounds read low 1.02 | S. cerevisiae deletion strains, locus YOL012C, strain htz1 0.844 | S. cerevisiae deletion strains, locus YOL147C, strain pex11, active compounds read low 1.01 | S. cerevisiae deletion strains, locus YOR001W, strain rrp6, active compounds read low 0.974 | S. cerevisiae deletion strains, locus YOR061W, strain CKA2, active compounds read low 1 | S. cerevisiae deletion strains, locus YOR069W, strain VPS5, active compounds read low 0.999 | S. cerevisiae deletion strains, locus YOR070C, strain gyp1, active compounds read low 0.991 | S. cerevisiae deletion strains, locus YOR080W, strain dia2, active compounds read low 0.981 | S. cerevisiae deletion strains, locus YOR083W, strain WHI5, active compounds read low 0.989 | S. cerevisiae deletion strains, locus YOR106W, strain vam3, active compounds read low 1.01 | S. cerevisiae deletion strains, locus YOR136W, strain idh2, active compounds read low 1.02 | S. cerevisiae deletion strains, locus YOR144C, strain elg1, active compounds read low 1.01 | S. cerevisiae deletion strains, locus YOR184W, strain ser1, active compounds read low 1.02 | S. cerevisiae deletion strains, locus YOR231W, strain MKK1, active compounds read low 1.03 | S. cerevisiae deletion strains, locus YOR265W, strain rbl2, active compounds read low 1 | S. cerevisiae deletion strains, locus YOR270C, strain vph1, active compounds read low 0.981 | S. cerevisiae deletion strains, locus YOR290C, strain snf2, active compounds read low 0.999 | S. cerevisiae deletion strains, locus YOR316C, strain cot1, active compounds read low 1.01 | S. cerevisiae deletion strains, locus YPL051W, strain arl3, active compounds read low 0.993 | S. cerevisiae deletion strains, locus YPL055C, strain LGE1, active compounds read low 0.992 | S. cerevisiae deletion strains, locus YPL078C, strain atp4, active compounds read low 0.997 | S. cerevisiae deletion strains, locus YPL106C, strain sse1, active compounds read low 0.98 | S. cerevisiae deletion strains, locus YPL240C, strain hsp82, active compounds read low 1 | S. cerevisiae deletion strains, locus YPL241C, strain CIN2, active compounds read low 0.999 | S. cerevisiae deletion strains, locus YPL256C, strain CLN2, active compounds read low 1.01 | S. cerevisiae deletion strains, locus YPR119W, strain clb2, active compounds read low 1.02 | S. cerevisiae deletion strains, locus YPR141C, strain kar3, active compounds read low 1.01 | S. cerevisiae deletion strains, locus YPR163C, strain tif3, active compounds read low 1.02 | S. cerevisiae deletion strains, locus YPR167C, strain met16, active compounds read low 1.01 | S. cerevisiae deletion strains, strain wtn01, active compounds read low 1.01 | S. cerevisiae strains, strain wild type, active compounds read low 0.992
